The values below come from the supplement of paper PMC9177965.

Test [1] deals with HT29 RNF43 G659fs (RNF43 659mut, CRISPR-edited). Kind of test: cell viability activity relative to DMSO (negative = inhibition); higher = more viable cells (less growth inhibition). The following applies: 5 µM; 96 h. Here is the method:
(§1)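 Broad Repurposing Library primary screen at a single dose of 5 uM. HT29 sg-Ctrl and HT29 RNF43 G659fs CRISPR-edited isogenic cells were seeded at 2500 cells/well in 384-well plates in duplicate and treated for 96 h. Viability was read by CellTiter-Glo and reported as % activity relative to DMSO, with MG132 as the positive control (negative = growth inhibition).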

The subject of test [2] is HT29 sg-Ctrl (RNF43 wildtype). The description is as above. The settings on record: 5 µM; 96 h. Here is the method:
as §1

For the molecule `COc1cc2nc(N3CCC(N4CCCCC4)CC3)nc(NC3CCCCCC3)c2cc1OC`, the cell viability activity is -93.5% in test [1] and -95.5% in test [2].

Take `CCCCCCCCCCCC[N+](C)(C)CCOc1ccccc1`: the cell viability activity in test [1] was -84.4%; in test [2] it was -91.5%.

For `O=C(NC1CCNCC1)c1n[nH]cc1NC(=O)c1c(Cl)cccc1Cl`, the cell viability activity in test [1] is -82.8%; in test [2], -83.8%.

With `O=C(NOCC(O)CO)c1cc(Br)c(F)c(F)c1Nc1ccc(I)cc1F` (centres undefined), the cell viability activity in test [1] was -75.8%; in test [2], -79.7%.

For the molecule `c1ccc2c(CCNc3ccc(Nc4ccncc4)cc3)c[nH]c2c1`, the values for the cell viability activity in test [1] and in test [2] were -93.4% and -90.3%, respectively.

For the molecule `CCC(=O)N1CCN(c2ccc(-n3c(=O)ccc4cnc5ccc(-c6cnc7ccccc7c6)cc5c43)cc2C(F)(F)F)CC1`, the figures for the cell viability activity in test [1] and in test [2] were -56.6% and -34.6%, respectively.

With `COc1cc2ncnc(Nc3ccc(F)c(Cl)c3)c2cc1NC(=O)/C=C/CN1CCCCC1`, the cell viability activity in test [1] is -93.1%; in test [2], -77.9%.

As for `CC(=O)OC1CC2CCC1(C)C2(C)C` (centres undefined), the cell viability activity is -28.1% in test [1] and -26.5% in test [2].

Turning to `CCCCCCCCCCC(CO)CCCCCCCC` (centres undefined), the cell viability activity is -65.4% in test [1] and -76.7% in test [2].

As for `Nc1ncccc1-c1nc2ccc(-c3ccccc3)nc2n1-c1ccc(C2(N)CCC2)cc1`, the results for the cell viability activity in test [1] and in test [2] were -70.4% and -49.1%, respectively.

`CCOc1cc2ncc(C#N)c(Nc3ccc(OCc4ccccn4)c(Cl)c3)c2cc1NC(=O)/C=C/CN(C)C`: the cell viability activity in test [1] was -50.3%; in test [2], -30.9%.

Consider `O=P(O)(O)C(O)(Cn1ccnc1)P(=O)(O)O`, for which the values for the cell viability activity in test [1] and in test [2] were -39.2% and -25.6%, respectively.

Consider `CN(C)/N=N/c1[nH]cnc1C(N)=O`, for which the cell viability activity in test [1] is -31.5%; in test [2] it was -26.5%.

In the case of `CC(C)c1ccc(NC(=O)Cn2cnc3c2c(=O)n(C)c(=O)n3C)cc1`, the cell viability activity in test [1] was -55.3%; in test [2] it was -23.8%.

`C=CC(=O)Nc1cc2c(Nc3ccc(F)c(Cl)c3)ncnc2cc1C#CC(C)(C)N1CCN(C)CC1`: the cell viability activity in test [1] is -94.8%; in test [2], -86.1%.

In the case of `Fc1ccc(-n2cc(CCCCN3CCC4(CC3)OCc3ccccc34)c3ccccc32)cc1`, the results for the cell viability activity in test [1] and in test [2] were -70.6% and -62.5%, respectively.

For `C[C@@H](Oc1cc(-n2cnc3ccc(CN4CCN(C)CC4)cc32)sc1C(N)=O)c1ccccc1C(F)(F)F`, the cell viability activity in test [1] was -89.5%; in test [2], -76.1%.

Consider `NS(=O)(=O)OC[C@@H]1C[C@@H](n2ccc3c(N[C@H]4CCc5ccccc54)ncnc32)C[C@@H]1O`, for which the results for the cell viability activity in test [1] and in test [2] were -78% and -63.2%, respectively.

Regarding `CNCCCOc1cc(F)c(-c2c(Cl)nc3ncnn3c2N[C@@H](C)C(F)(F)F)c(F)c1`, the cell viability activity was -72.6% in test [1] and -62.1% in test [2].

Consider `CCNC(=O)C#Cc1ccc2c(C(=Nc3ccc(CN(C)C)cc3)c3ccccc3)c(O)[nH]c2c1`, for which the cell viability activity is -98.3% in test [1] and -96.8% in test [2].

Take `Cc1cc(Nc2cc(N3CCN(C)CC3)nc(/C=C/c3ccccc3)n2)n[nH]1`: the figures for the cell viability activity in test [1] and in test [2] were -74.6% and -75.7%, respectively.

`Nc1ncnc2c1c(-c1cccc(OCc3ccccc3)c1)cn2C1CC(CN2CCC2)C1` (centres undefined): the cell viability activity in test [1] is -55.1%; in test [2] it was -61.2%.

For the molecule `Nc1ncnc2c1c(-c1cnc3[nH]ccc3c1)nn2C1CCCC1`, the cell viability activity in test [1] is -84.8%; in test [2], -78.7%.

`FC(F)(F)Oc1ccc2nc(-c3ccc(OCCOCCOc4ccc(-c5nc6ccc(OC(F)(F)F)cc6[nH]5)nc4)cn3)[nH]c2c1`: in test [2], the cell viability activity was -16%.

`Cc1cc(C(=O)NOCCO)c(Nc2ccc(I)cc2F)n(C)c1=O`: in test [2], the cell viability activity was -88.5%.

As to `CS(=O)(=O)N1CCN(Cc2cc3nc(-c4cccc5[nH]ncc45)nc(N4CCOCC4)c3s2)CC1`, the cell viability activity in test [1] is -62.8%; in test [2] it was -51.8%.

Take `NC(=O)N1CCC(CC(=O)N2CCC([C@H]3c4ncc(Br)cc4CCc4cc(Cl)cc(Br)c43)CC2)CC1`: the cell viability activity in test [1] was -51%; in test [2] it was -56.6%.

Take `N#Cc1ccncn1`: the cell viability activity was -26.7% in test [1] and -18.3% in test [2].

Turning to `Nc1cc(C(F)(F)F)c(-c2cc(N3CCOCC3)nc(N3CCOCC3)n2)cn1`, the cell viability activity in test [1] is -75.9%; in test [2], -60.1%.

As for `C[C@@H](Oc1ccc2[nH]nc(/C=C/c3cnn(CCO)c3)c2c1)c1c(Cl)cncc1Cl`, the cell viability activity in test [1] was -87.9%; in test [2], -88.8%.

`COC(=O)Nc1ccc(-c2nc(N3CCOCC3)c3cnn(C4CCN(C(=O)OC)CC4)c3n2)cc1`: the cell viability activity was -50% in test [1] and -38% in test [2].

As for `O=C(O)/C=C/c1ccc(O)c(O)c1`, the cell viability activity in test [1] was -66.6%; in test [2], -80.2%.

`CCC[C@H](Nc1nc(-c2ccc(NC(=O)NCC)c(OC)c2)ncc1C)c1cccnc1`: the cell viability activity is -57.8% in test [1] and -49.4% in test [2].

Consider `CC[C@@H]1C(=O)N(C)c2cnc(Nc3ccc(C(=O)N[C@H]4CC[C@H](N5CCN(CC6CC6)CC5)CC4)cc3OC)nc2N1C(C)C`, for which, in test [2], the cell viability activity was -77.9%.

Turning to `Cc1cc(O)c(-c2ccc([C@@H](C)CN)cc2)c2c1[nH]c(=O)c1sccc12`, the cell viability activity was -92.6% in test [1] and -92.7% in test [2].

With `N#Cc1ccc(Cn2cncc2CN2CCN(c3cccc(Cl)c3)C(=O)C2)cc1`, the cell viability activity in test [1] is -45.7%; in test [2] it was -43.4%.

Regarding `CCCC[C@H](NC(C)=O)C(=O)N[C@H]1CC(=O)NCCCC[C@@H](C(=O)O)NC(=O)[C@H](Cc2c[nH]c3ccccc23)NC(=O)[C@H](CCCNC(=N)N)NC(=O)[C@@H](Cc2ccccc2)NC(=O)[C@H](Cc2c[nH]cn2)NC1=O`, the cell viability activity in test [1] was -42.1%; in test [2], -7.64%.

In the case of `COc1c/c(=C2\C=c3ccccc3=N2)[nH]/c1=C\c1[nH]c(C)cc1C`, the cell viability activity in test [1] was -93.8%; in test [2], -88.7%.

On to `CC1(C)CC(Oc2ccc(-c3ccc(-c4cn[nH]c4)cc3O)nn2)CC(C)(C)N1`, for which the cell viability activity in test [1] was -77%; in test [2] it was -89.2%.

In the case of `OCCn1cc(-c2ccc3c(c2)CC/C3=N\O)c(-c2ccncc2)n1`, the cell viability activity in test [1] is -29.3%; in test [2], -39.2%.

With `CN(Cc1cnc2nc(N)nc(N)c2n1)c1ccc(C(=O)N[C@@H](CCC(=O)O)C(=O)O)cc1`, the cell viability activity in test [1] is -67.9%; in test [2], -66%.

For `Cn1c(=O)c(F)c(Nc2ccc(I)cc2F)c2c(=O)n(C[C@@H](O)CO)cnc21`, the cell viability activity is -86.8% in test [1] and -90.5% in test [2].

With `CC(=O)c1ccc2c(c1)[C@@H]1C=CC[C@@H]1[C@H](c1cc3c(cc1Br)OCO3)N2`, the cell viability activity in test [1] was -69.9%; in test [2], -56.9%.

For the molecule `c1cncc(CN2CCC(n3ncc4c(N5CCOCC5)nc(-c5ccc6[nH]ccc6c5)nc43)CC2)c1`, the values for the cell viability activity in test [1] and in test [2] were -74.3% and -75.2%, respectively.

In the case of `Cc1cc(NC(=O)NCCN2CCC(O)(Cc3ccccc3)CC2)c2ccccc2n1`, the cell viability activity in test [1] is -36.2%; in test [2], -24.3%.

As for `CC(CN1c2ccccc2Sc2ccccc21)N(C)C` (centres undefined), the cell viability activity in test [1] was -40.7%; in test [2] it was -3.76%.
